# Assay outcomes deposited in PubChem BioAssay by several laboratories.
# Sampled rows, rich in hits. Any-hit rate of the full collection: about 32%.
# CYP2C9 inhib: blockers of cytochrome P450 2C9 activity – biochemical, luminescence, ADME assay, primary screen | P11712 | 96,000 compounds, 20% hits | CYP2C9 Supersomes, luciferin-H conversion | inhibition, % at 5 µM;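 active = blocking of liver enzyme CYP2C9 beyond about 50% at 5 µM, limit read from the data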
# CYP2C19 act: human CYP2C19 activators, primary screen, biochemical, luminescence. recombinant CYP2C19, luciferin-H EGE luminescence; active compounds read high; 0 = fully inhibited enzyme, 1 = untreated enzyme. activation factor at 5 µM. 96,000 tested, under 10 active. AID 1025, 2008;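 active = activation factor of at least 2 at 5 µM in the primary screen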;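 also: 0 = wells with 2.5 mM tranylcypromine and 1 = vehicle-only wells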
# Target sequence (P33261 whole entry, looked up): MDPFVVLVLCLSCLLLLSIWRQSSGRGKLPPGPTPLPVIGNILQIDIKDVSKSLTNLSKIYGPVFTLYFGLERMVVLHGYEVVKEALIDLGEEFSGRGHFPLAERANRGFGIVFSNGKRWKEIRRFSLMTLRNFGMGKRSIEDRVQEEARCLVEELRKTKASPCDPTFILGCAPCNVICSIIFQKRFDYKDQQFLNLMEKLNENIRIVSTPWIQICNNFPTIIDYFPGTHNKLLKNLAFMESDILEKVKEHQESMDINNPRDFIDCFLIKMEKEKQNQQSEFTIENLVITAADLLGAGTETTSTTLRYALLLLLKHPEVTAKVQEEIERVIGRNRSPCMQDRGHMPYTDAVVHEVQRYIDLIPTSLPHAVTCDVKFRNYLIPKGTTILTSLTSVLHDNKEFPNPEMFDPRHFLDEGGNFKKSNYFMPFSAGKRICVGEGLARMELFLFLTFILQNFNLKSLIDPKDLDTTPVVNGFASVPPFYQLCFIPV
# CYP2C19 inh: blockers of cytochrome P450 2C19 activity – biochemical, luminescence, ADME assay, primary screen; P33261; CYP2C19 Supersomes, luciferin-H EGE luminescence, 30 min; inhibition, % at 5 µM; 96,000 compounds, 21% hits;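 active = CYP2C19 inhibition above a set limit at 5 µM in the primary screen, cut at about 50% in these data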;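 also: plate controls were negative control wells for no effect and 2.5 mM tranylcypromine positive control for full effect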
# CYP2C9 activ: human CYP2C9 activators, primary screen, biochemical, luminescence. activation factor at 5 µM. 96,000 compounds, 1.4% hits. AID 1024, 2008. recombinant CYP2C9, luciferin-H conversion; active compounds read high; factor 1 = untreated enzyme, 0 = blocked. Cytochrome P450 2C9 (Homo sapiens), P11712;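 active = activation factor of 2 or more for CYP2C9 at a 5 µM dose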;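 also: 0 = sulfaphenazole-blocked wells and 1 = vehicle-only wells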
# PostGolgi ctrl: growth inhibition of yeast control strain, primary screen, counter-screen for post-Golgi transport modulator project; efflux-deficient yeast background strain, growth absorbance A615, 16 h; inhibition, % at 10 µM; 98,000 compounds, 5% hits
# PostGolgi yeast: phenotypic screen on post-Golgi transport, primary screen | post-Golgi transport phenotypic cell assay | inhibition, % at 10 µM | 98,000 compounds, 0.9% hits;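 also: yeast cells grown in 1536-well plates; yeast grown about 18 h at 30C before absorbance read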
# * hit, by the source's call; nt = not tested or not shown. Rule as the data show it, unless noted: active = inhibition above about 30%; inactive = the rest.
SMILES,CYP2C9 inhib,CYP2C19 act,CYP2C19 inh,CYP2C9 activ,PostGolgi ctrl,PostGolgi yeast
CCCCn1c(=O)c(-[n+]2ccccc2)c([O-])c2ccccc21,-8,1.1,-14,1.1,6,0
O=C(Cc1ccccc1)Nc1nonc1NC(=O)c1ccccc1,70*,0.7,27,0.3,8,19
O=C(CCc1ccccc1)Nc1ccc(NC(=O)c2ccco2)nc1,25,0.8,17,0.7,4,0
Nc1cc(N2CCCCC2)c(Cl)cc1[N+](=O)[O-],53*,0.2,80*,0.5,21,-11
O=C1CC(N2CCC(c3nc4ccccc4o3)CC2)C(=O)N1Cc1cccs1 (stereo not given),20,0.8,20,0.8,7,0
COc1ccc(-c2nc(CSCC(=O)NCc3ccc4c(c3)OCO4)c(C)o2)cc1,89*,0,95*,0.1,14,1
C=CCN(CC=C)C(=O)Nc1cc(Cl)ccc1OC,-172,0.1,85*,2.7*,5,-5
CCC(=O)N1CCc2cc(S(=O)(=O)NCCC(=O)N3CC=C(c4ccccc4)CC3)ccc21,29,0.9,14,0.7,25,5
COc1cc2c(cc1NC(=O)CSc1nnnn1-c1ccccc1)oc1ccccc12,13,1,3,0.9,-1,0
CC1CCCC(NC(=O)c2ccc3c(=O)n(CC4CCCO4)c(=O)[nH]c3c2)C1C (stereo not given),-9,0.8,18,1.1,0,-3
COCCCNC(c1ccccc1)c1ccncc1 (stereo not given),65*,0.1,86*,0.4,0,23
CCN1C(=O)/C(=C\c2cccs2)C(C(=O)OC)=C1C,51*,0.9,14,0.5,18,-5
COCCNC(=O)C1c2ccccc2C(=O)N(CCOC)C1c1ccc(F)cc1 (stereo not given),-10,1.2,-16,1.1,23,-3
Cc1ccsc1C(=O)Nc1nnc(-c2ccco2)o1,57*,1,0,0.4,3,5
CSc1nncn1/N=C/c1cc(Cl)ccc1F,18,0.9,11,0.8,0,0
CCC(c1nnnn1CCOC)N1CCN(Cc2ccccc2OC)CC1 (stereo not given),-15,1.1,-10,1.2,4,3
COc1ccc(C(=O)Cn2c(=O)c(CCC(=O)O)nn3c4ccccc4nc23)cc1OC,-9,1.1,-13,1.1,-1,-3
CCC1C(=O)N=C(SCC(=O)Nc2ccc(C(=O)OC)cc2)NC1=O (stereo not given),11,0.9,11,0.9,20,-8
Cc1nc(SCC(=O)NCc2ccco2)nc(C)c1C,-19,0.7,28,1.2,6,-4
CCC(C)c1ccc(NC(=O)C2CC2)cc1 (stereo not given),2,1,4,1,13,-15
O=C(Cn1cnc2c(nnn2Cc2ccc(F)cc2)c1=O)N1CCN(c2ccccc2)CC1,-33,0.9,11,1.3,5,2
O=C(OCC(=O)c1cccs1)c1ccc(NC(=O)c2ccco2)cc1,12,0.8,21,0.9,15,12
COc1cccc(N2CCN(CC(=O)Nc3nc4c(s3)CC(C)CC4)CC2)c1 (stereo not given),53*,0.6,40,0.5,22,2
Cc1ccc(S(=O)(=O)NC(CC(=O)N2CCOCC2)c2ccco2)cc1 (stereo not given),-14,0.6,43,1.1,3,15
COc1ccc(NC(C)=O)c2nc(C)c(C)nc12,22,1,-2,0.8,2,6
SMILES,CYP2C9 inhib,CYP2C19 act,CYP2C19 inh,CYP2C9 activ,PostGolgi ctrl,PostGolgi yeast
CC(=O)c1c(C(C)=O)c(C)n(-c2ccc(C)c(NC(=O)c3ccccc3Cl)c2)c1C,43,0.9,13,0.6,7,10
COc1ccc2c(c1)c(=O)oc1cc(OCC(=O)NC3CCCCC3)ccc12,32,0.1,89*,0.7,93*,81*
CC(=O)/C=C(/C)NC(Cc1c[nH]c2ccccc12)C(=O)O (stereo not given),-12,1.1,-8,1.1,11,-3
CC(C)(C)n1nnnc1C(c1cccc(C#N)c1)N1CCCc2ccccc21 (stereo not given),94*,0.1,91*,0.1,28,9
COc1cccc(C(=O)CSc2nnnn2C2CCCCC2)c1,68*,0.6,40,0.3,25,-11
OC1(c2ccccc2)C/C(=N\n2cnnc2)C=C1c1ccccc1 (stereo not given),95*,0,99*,0,12,-10
Cc1ccnc2nc(C(=O)Nc3nccs3)nn12,2,0.9,5,1,7,-12
O=c1ccccn1Cc1c(F)cccc1Cl,23,0.5,50*,0.8,-14,3
O=S(=O)(c1ccc(S(=O)(=O)N(Cc2ccc(F)cc2)C2CCCC2)cc1)N1CCCC1,77*,0.3,68*,0.2,8,-6
C(=N\n1cnnc1)/c1cn(-c2cccs2)nc1-c1ccccc1,70*,0.2,81*,0.3,-2,5
O=C(CCN1C(=O)COc2ccccc21)N1CCCCC1,8,0.7,30,0.9,2,26
O=C(NCCC1=CCCCC1)C1COc2ccccc2O1 (stereo not given),58*,0.1,87*,0.4,11,-5
Cc1cccc(-n2nnnc2SCC(=O)c2cc(C)n(CC3CCCO3)c2C)c1 (stereo not given),-63,0.1,90*,1.6,-2,-7
COCCNC(=O)c1ccc(CS(=O)(=O)c2ccc(C)cc2)o1,-30,1.1,-14,1.3,-7,7
Cn1c(SCc2ccc(C#N)cc2)nnc1-c1cccc(Cl)c1,47,0.3,74*,0.5,8,0
COc1cc(Nc2nc(SCC#N)nc3ccccc23)cc(OC)c1OC,40,0.8,24,0.6,-1,7
CCn1ncc(/C=N\NC(=O)c2ccc3c(c2)c(C)c(C)n3Cc2ccccc2)c1C,93*,0.3,73*,0.1,17,23
CC1(C)C2CCC1(C)C(NC(=O)CCN1CCCCC1)C2 (stereo not given),62*,0.7,28,0.4,4,-6
CCC(=O)NC1(C(F)(F)F)C(=O)NC(C)=C1C#N (stereo not given),4,0.9,12,1,0,-6
CN(C)S(=O)(=O)Nc1ccc(C(=O)O)cc1,9,0.9,7,0.9,-8,14
O=S(=O)(NCCn1ccc2ccccc21)c1ccccc1,70*,0,100*,0.3,14,-3
COc1ccc2nc(NC(=O)CSc3ccccc3)sc2c1,63*,0.7,31,0.4,4,-8
